# Experimental data taken from PubChem BioAssay (EPA / NIEHS).
# The source made the active and inactive calls. Rule for the calls: active = hit-call score of the fitted dose curve at least 0.9, where 1 is the maximum; inconclusive = response in the unintended direction; inactive = score below 0.9.
# Target: Muscarinic acetylcholine receptor M5 (Homo sapiens) (UniProt P08912)
# Experiment: NVS_GPCR_hM5: NovaScreen (NVS) G Protein-Coupled Receptor Assay for human Muscarinic, M5 Receptor (AID 2283275)
# Procedure: NVS_GPCR_hM5 is a biochemical, single-readout assay that uses extracted gene-proteins from CHO in a cell-free assay. Measurements were taken 1 hour after chemical dosing in a 96-well plate.NVS_GPCR_hM5 is one of one assay component(s) measured or calculated from the NVS_GPCR_hM5 assay. It is designed to make measurements of radioligand binding, a form of binding reporter, as detected with scintillation counting signals by Filter-based radiodetection technology.Data from the assay component NVS_GPCR_hM5 was analyzed into 1 assay endpoint. This assay endpoint, NVS_GPCR_hM5, was analyzed in the positive analysis fitting direction relative to DMSO as the negative control and baseline of activity. Using a type of binding reporter, loss-of-signal activity can be used to understand changes in the binding as they relate to the gene CHRM5. Furthermore, this assay endpoint can be referred to as a primary readout, because the performed assay has only produced 1 assay endpoint. To generalize the intended target to other relatable targets, this assay endpoint is annotated to the gpcr intended target family, where the subfamily is rhodopsin-like receptor.
# Binding assays used specific radioligands (tritiated, iodinated) with non-radioactive competitive displacement ligands in agonist or antagonist protocols (as indicated) and various reference compounds and inhibitors to titrate specific binding to receptors and transporters. Most enzyme assays (CYPs, kinases, phosphatases, proteases, HDACs) used recombinant protein and specific substrates (fluorescence mostly, some colorimetric and radioactive) and inhibitors, followed by a biochemical separation of substrate and product. All assays for the biochemical HTS were initially run in duplicate at a single concentration (10 uM for CYP450 assays and 25 uM for all others). Assay-chemical combinations meeting a pre-defined threshold (e.g., 30% inhibition and other criteria defined below) were then run in singleton concentration-response format with maximum concentration of 20 uM for CYPs and 50 uM for all others. Each assay was run with positive and negative controls, and concurrent controls on every plate. The follow-up (secondary) screen tested active chemical-pairs in concentration series, as well as a few additional assays not tested in the primary screen, some selected negative inactives, and several cases re-run in the concentration series for confirmatory purposes.
# Chain of Muscarinic acetylcholine receptor M5 (Homo sapiens) (P08912 whole entry, looked up): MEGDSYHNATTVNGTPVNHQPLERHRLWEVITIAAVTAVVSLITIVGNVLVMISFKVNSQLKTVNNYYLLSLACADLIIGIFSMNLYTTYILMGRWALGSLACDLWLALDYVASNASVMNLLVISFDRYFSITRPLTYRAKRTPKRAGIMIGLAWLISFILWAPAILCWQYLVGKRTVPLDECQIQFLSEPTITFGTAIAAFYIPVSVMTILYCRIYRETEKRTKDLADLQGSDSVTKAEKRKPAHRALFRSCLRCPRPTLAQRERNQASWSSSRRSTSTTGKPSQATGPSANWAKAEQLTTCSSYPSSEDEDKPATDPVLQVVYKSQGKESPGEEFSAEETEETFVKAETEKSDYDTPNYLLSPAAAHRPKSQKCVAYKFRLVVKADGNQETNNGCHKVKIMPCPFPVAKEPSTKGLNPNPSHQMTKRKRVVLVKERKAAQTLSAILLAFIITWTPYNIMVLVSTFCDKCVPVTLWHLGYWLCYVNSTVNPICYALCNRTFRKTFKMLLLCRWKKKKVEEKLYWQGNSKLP
SMILES,AC50,outcome
Cc1[nH]cnc1C[C@H]1CCc2c(C)c3ccccc3n2C1=O,11.9 µM (active),–
CCOC(=O)c1ccc(C2CCC(NC[C@H](O)COc3ccc(O)c(NS(C)(=O)=O)c3)CC2)cc1 (stereo partly specified),3.42 µM (active),–
CCCN(C1CCN(C(=O)C2CCNCC2)CC1)[C@@H]1CCc2ccc(OC)cc2C1,0.0807 µM (active),–
COc1cccc(-c2ccc(/C=C\CN3CCCCCC3)cc2Cl)c1,6.57 µM (active),–
CNS(=O)(=O)c1cc(C(=O)N2CCC(CCN3C4CCC3CC(n3c(C)nc5ccccc53)C4)(c3cccc(F)c3)CC2)c(Cl)cc1F (stereo unspecified),–,inactive
Nc1ccc(Nc2ccccc2)cc1,–,inactive
CCc1cc(SCc2sc(-c3ccc(C(F)(F)F)cc3)nc2CN2CCN(c3ccc(OC)cc3)CC2)ccc1OCC(=O)O,9.13 µM (active),–
CCOC(=O)COc1ccc2c(c1)CC(NCC(O)c1cccc(Cl)c1)CC2 (stereo unspecified),3.75 µM (active),–
CC[C@H]1CC[C@H](NCc2cc3c(cc2OC)[C@H]2C[C@H]2C(=O)N3C)[C@H](c2ccccc2)N1,7.73 µM (active),–
COCCOc1cc2cc(C(=O)NC3CCN(C(C)C)CC3)n(CC(=O)Nc3ccc(Cl)cn3)c2cn1,–,inactive
CN(C)c1ccc(N=NS(=O)(=O)O)cc1,–,inactive
